Records with an inconclusive call do not appear. Calls of active or inactive are those of the source. Unless noted, calls follow the shape of the dose curve; as a rule, active = well fitted curve in the direction sought with a large enough effect in the repeat runs; inconclusive = weak or mixed curves; inactive = no such curve, though single readings can be large; an effect the other way counts as inactive or inconclusive.
What was measured:
[1] = qHTS assay to identify small molecule agonists of the NFkB signaling pathway (AID 1159509; active = well fitted curve in the direction sought with a large enough effect in the signal ratio in the repeat runs, not every such curve was filed as active; the % refers to the signal ratio; also: series mostly up to about 61 µM; % is scaled to controls: 0 for no effect and ±100 for the full control effect)
In short: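 Agonist activity was read as beta-lactamase-driven FRET change (460 and 530 nm emission, 405 nm excitation) following 1.5 hr substrate loading at room temperature. Beforehand, ME-180 NFkB-bla reporter cells were treated with compounds for 5 hr at 37 C.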

[2] = qHTS assay to identify small molecule agonists of the NFkB signaling pathway - cell viability counter screen (AID 1159515; calls by dose curve; also: series mostly up to about 61 µM; % is scaled to controls: 0 for no effect and ±100 for the full control effect; nearly all actives have a fitted effect of over 55% in size)
In short: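 Counter screen run alongside the NFkB-bla agonist assay: ME-180 reporter cells exposed to compounds for 5 hr, then lysed with CellTiter-Glo in the same wells. Luminescence, read after 30 min, reflects viable cells.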

[3] = qHTS assay to identify small molecule agonists of the endoplasmic reticulum stress response signaling pathway (AID 1159516; active = well fitted activation curve with a large enough effect in the signal ratio in the repeat runs, not every such curve was filed as active; the % refers to the signal ratio; also: % is scaled to controls: 0 for no effect and ±100 for the full control effect)
In short: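 For this screen, HeLa cells stably carrying beta-lactamase under the ER stress response element received test compounds, positive controls or DMSO for 5 hr at 37 C; B/G FRET substrate was then added and dual-wavelength emission recorded.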

[4] = qHTS assay to identify small molecule agonists of the endoplasmic reticulum stress response signaling pathway - cell viability counter screen (AID 1159517; calls by dose curve; also: series mostly up to about 61 µM; % is scaled to controls: 0 for no effect and ±100 for the full control effect; nearly all actives have a fitted effect of over 50% in size)
In short: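 ESRE-bla HeLa cells (1,500/well) were plated overnight at 37 C and exposed to compounds for 5 hr. After the 2 hr beta-lactamase substrate read, CellTiter-Glo went into the same wells, and luminescence was read after 30 min at room temperature.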

[5] = qHTS assay to identify small molecule antagonists of the retinoid-related orphan receptor gamma (ROR-gamma) signaling pathway - cell viability counter screen (AID 1159520); also: % is scaled to controls: 0 for no effect and ±100 for the full control effect; nearly all actives have a fitted effect of over 50% in size
In short: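 Cytotoxicity was read from cellular ATP (CellTiter-Glo luminescence) after 16 hr at 37 C with 1 uM doxycycline induction. The inducer was added 2 hr after compound transfer to Tet-on ROR gamma CHO cells.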

[6] = target: Nuclear receptor ROR-gamma (Homo sapiens) (UniProt P51449); assay: qHTS assay to identify small molecule antagonists of the retinoid-related orphan receptor gamma (ROR-gamma) signaling pathway (AID 1159521; also: top concentration of the series differs between compounds; % is scaled to controls: 0 for no effect and ±100 for the full control effect; nearly all actives have a fitted effect of over 50% in size)
In short: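 Antagonist read-out: drop in luminescence (ONE-Glo) from an RORE-LUC reporter in CHO cells with doxycycline-inducible ROR-gamma; 2 hr compound pretreatment, 1 uM doxycycline, 16 hr incubation at 37 C.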

[7] = qHTS assay to identify small molecule agonists of the AP-1 signaling pathway - cell viability counter screen (AID 1159525; calls by dose curve; also: nearly all actives have a fitted effect of over 55% in size)
In short: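 Intracellular ATP by Cell Titer Glo luminescence (30 min, RT) in the same ME-180 AP-1-bla wells after the 5 h compound exposure at 37 °C. Normalised to tetra n-octyl ammonium bromide and DMSO controls.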

[8] = qHTS assay to identify small molecule agonists of the AP-1 signaling pathway (AID 1159526; calls by dose curve; also: % is scaled to controls: 0 for no effect and ±100 for the full control effect)
[9] = target: Retinoic acid receptor RXR-alpha (Homo sapiens) (UniProt P19793); assay: qHTS assay to identify small molecule agonists of the RXR signaling pathway (AID 1159527; calls by dose curve; also: % is scaled to controls: 0 for no effect and ±100 for the full control effect; nearly all actives have a fitted effect of over 35% in size)
In short: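 Agonist-mode beta-lactamase reporter assay: HEK 293T RXR-alpha-UAS-bla cells treated 16 hr at 37 C with compounds, 9-cis retinoic acid as positive control. LiveBLAzer FRET substrate, 405 nm excitation, 460/530 nm emission.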

[10] = qHTS assay to identify small molecule agonists of the RXR signaling pathway - cell viability counter screen (AID 1159529); also: series mostly up to about 77 µM; % is scaled to controls: 0 for no effect and ±100 for the full control effect; nearly all actives have a fitted effect of over 50% in size
In short: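 CellTiter-Glo luminescence gave viability in the wells also read for beta-lactamase. Cells (RXR-alpha-UAS-bla HEK 293T, 2% charcoal-stripped FBS medium) had 5 hr plating, then 16 hr compound exposure at 37 C; tetraoctyl ammonium bromide served as positive control.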

[11] = qHTS assay to identify small molecule antagonists of the retinoid acid receptor (RAR) signaling pathway - cell viability counter screen (AID 1159551); also: % is scaled to controls: 0 for no effect and ±100 for the full control effect; nearly all actives have a fitted effect of over 35% in size
In short: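 Measured by luminescent ATP detection, viability reflects C3RL4 cells treated 6 h at 37 C with test chemicals in the presence of 1 uM (final) retinol.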

[12] = qHTS assay to identify small molecule antagonists of the retinoic acid receptor (RAR) signaling pathway (AID 1159552)
In short: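 Luminescent RARE reporter read-out in C3RL4 cells: 6 hr co-treatment at 37 C of test compounds with retinol at 1 uM final. Cells plated overnight beforehand; luciferase reagent incubated 30 min at room temperature before reading.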

[13] = qHTS assay to identify small molecule agonists of the retinoic acid receptor (RAR) signaling pathway (AID 1159553); also: potency is read from the fitted curve at half-maximal effect
In short: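 6 hr compound exposure (DMSO vehicle) of overnight-plated C3RL4 RARE-luc cells at 37 C; luminescence quantified after 30 min RT with luciferase reagent.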

[14] = qHTS assay to identify small molecule antagonists of the estrogen related receptor (ERR) signaling pathway - cell viability counter screen (AID 1224818); also: series mostly up to about 46 µM; % is scaled to controls: 0 for no effect and ±100 for the full control effect
In short: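 Compounds dissolved in DMSO were applied to ERR cells seeded at 2,000 per well 6 h earlier. Cell viability followed 17.5 h later via 30-min CellTiter-Fluor fluorescence.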

[15] = qHTS assay to identify small molecule antagonists of the estrogen related receptor signaling pathway with the pleiotropic PPARgamma coactivator (PGC) cell viability counter screen (AID 1224822)
In short: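 Counter screen for cell viability: PGC/ERR cells, 6 h pre-incubation after plating, 17.5 h compound exposure at 37 C, fluorescence from CellTiter-Fluor after 30 min.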

[16] = qHTS assay to identify small molecule antagonists of the vitamin D receptor (VDR) signaling pathway - cell viability counter screen (AID 743225)
In short: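 Cytotoxicity counter screen read by CellTiter-Glo luminescence (30 min, room temperature) in the same wells as the VDR-bla antagonist readout. HEK 293T VDR-UAS-bla cells had 16 h at 37C with compound and 3 nM (final) 1-alpha,25-dihydroxyvitamin D3, then 2 h with FRET substrate.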

[17] = qHTS assay to identify small molecule antagonists of the estrogen related receptor (ERR) signaling pathway (AID 1224819)
In short: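 Compounds dissolved in DMSO were pin-transferred onto ERR cells that had been plated 6 h earlier, and cells were then incubated 18 h at 37 C; signal was luciferase luminescence via One-Glo.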

[18] = qHTS assay to identify small molecule agonists of the estrogen related receptor (ERR) signaling pathway (AID 1224820); also: % is scaled to controls: 0 for no effect and ±100 for the full control effect
In short: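 After 6 h plating (2,000 cells/well) and 18 h compound treatment at 37 C, ERR cells were lysed with One-Glo and luminescence read after 30 min at room temperature.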

[19] = test system: estrogen-related receptor alpha (ERRalpha) with PGC-1alpha coactivator, human; assay: qHTS assay to identify small molecule antagonists of the estrogen related receptor signaling pathway with the pleiotropic PPARgamma coactivator (PGC) (AID 1224821; calls by dose curve)
In short: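 Luminescence from One-Glo luciferase reagent (30 min, room temperature) measured after 18 h compound treatment at 37 °C. Cells carry the PGC/ERR reporter and were seeded 6 h prior to dosing.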

[20] = qHTS assay to identify small molecule agonists of the estrogen related receptor signaling pathway with the pleiotropic PPARgamma coactivator (PGC) (AID 1224823); also: % is scaled to controls: 0 for no effect and ±100 for the full control effect
In short: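 Luminescence from One-Glo reagent (30 min, room temperature) was read after 18 h compound treatment at 37 C of PGC/ERR cells plated 6 h beforehand; compounds delivered in DMSO by pin tool.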

Sequence of Retinoic acid receptor RXR-alpha (Homo sapiens) (P19793 whole entry, looked up): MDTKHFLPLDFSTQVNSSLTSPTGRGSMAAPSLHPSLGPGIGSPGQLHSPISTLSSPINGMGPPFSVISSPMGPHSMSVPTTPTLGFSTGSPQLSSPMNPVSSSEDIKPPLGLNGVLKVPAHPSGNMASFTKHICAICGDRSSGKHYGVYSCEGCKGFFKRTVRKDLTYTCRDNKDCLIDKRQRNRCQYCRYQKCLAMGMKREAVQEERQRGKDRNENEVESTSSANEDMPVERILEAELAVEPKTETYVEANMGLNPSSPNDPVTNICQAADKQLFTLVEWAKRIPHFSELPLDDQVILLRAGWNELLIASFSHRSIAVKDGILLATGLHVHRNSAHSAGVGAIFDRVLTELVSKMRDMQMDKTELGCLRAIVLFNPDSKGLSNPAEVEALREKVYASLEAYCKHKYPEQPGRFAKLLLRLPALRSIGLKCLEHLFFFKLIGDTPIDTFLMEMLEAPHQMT

CCc1cc(OC)c(C[C@H](C)N)cc1OC
inactive: outcome [1] | outcome [2] | outcome [3] | Potency [4] | Potency [5] | Potency [6] | Potency [7] | outcome [8] | Potency [9] | Potency [10] | Potency [11] | Potency [12] | Potency [13]

NCC1(CC(=O)O)CCCCC1
inactive: outcome [1] | outcome [2] | outcome [3] | Potency [4] | Potency [5] | Potency [6] | Potency [7] | outcome [8] | Potency [9] | Potency [10] | Potency [11] | Potency [12] | Potency [13] | outcome [14] | outcome [15]

Brc1c(Br)c(Br)c(Br)c(Br)c1Br
inactive: activation [1] 0.368% [at 6.95 µM] | activity, negative = cytotoxic [2] -11.1% [at 6.95 µM] | activation [3] -0.555% [at 6.95 µM] | activity change, negative = cytotoxicity [4] 1.86% [at 6.95 µM] | activity, negative = cytotoxicity [5] 1.32% [at 8.39 µM] | activity change, negative = inhibition [6] 19.7% [at 8.39 µM] | viability change, negative = cytotoxic [7] -3.27% [at 6.97 µM] | activation [8] -7% [at 6.97 µM] | activation [9] 13.1% [at 6.98 µM] | activity change, negative = cytotoxicity [10] 7.53% [at 6.97 µM] | activity change, negative = cytotoxicity [11] -4.22% [at 8.39 µM] | activity, negative = inhibition [12] -18.1% [at 8.39 µM] | activation [13] -2.33% [at 8.36 µM]

CCCN1CCC[C@@H]2Cc3[nH]ncc3C[C@H]21
inactive: Potency [16] | outcome [1] | outcome [2] | outcome [3] | Potency [4] | Potency [5] | Potency [6] | Potency [7] | outcome [8] | Potency [9] | Potency [10] | Potency [11] | Potency [12] | Potency [13] | outcome [14] | outcome [17] | outcome [18] | outcome [19] | outcome [15] | outcome [20]

C[C@H](N)C(=O)c1ccccc1
inactive: Potency [16] | outcome [1] | outcome [2] | outcome [3] | Potency [4] | Potency [5] | Potency [6] | Potency [7] | outcome [8] | Potency [9] | Potency [10] | Potency [11] | Potency [12] | Potency [13]

CS(=O)(=O)c1ccc(C(=O)C2C(=O)CCCC2=O)c(Cl)c1COCC(F)(F)F
inactive: Potency [16] | outcome [1] | outcome [2] | outcome [3] | Potency [4] | Potency [5] | Potency [6] | Potency [7] | outcome [8] | Potency [9] | Potency [10] | Potency [11] | Potency [12] | Potency [13]

CCCCOC(C)=O
inactive: outcome [1] | outcome [2] | outcome [3] | Potency [4] | Potency [5] | Potency [6] | Potency [7] | outcome [8] | Potency [9] | Potency [10] | Potency [11] | Potency [12] | Potency [13]

O=C/C=C/c1ccco1
inactive: Potency [16] | outcome [1] | outcome [2] | outcome [3] | Potency [4] | Potency [5] | Potency [6] | Potency [7] | outcome [8] | Potency [9] | Potency [10] | Potency [11] | Potency [12] | Potency [13]

CCC1(c2cccc(O)c2)CCCCN(C)C1 (configuration not stated)
inactive: Potency [16] | outcome [1] | outcome [2] | outcome [3] | Potency [4] | Potency [5] | Potency [6] | Potency [7] | outcome [8] | Potency [9] | Potency [10] | Potency [11] | Potency [12] | Potency [13]

CON(C)C(=O)Nc1ccc(Br)c(Cl)c1
inactive: outcome [1] | outcome [2] | outcome [3] | Potency [4] | Potency [5] | Potency [6] | Potency [7] | outcome [8] | Potency [9] | Potency [10] | Potency [11] | Potency [12]
active: Potency [13] 21.7 µM

O=C(Cl)C(Cl)(Cl)Cl
inactive: outcome [1] | outcome [2] | outcome [3] | Potency [4] | Potency [5] | Potency [6] | Potency [7] | outcome [8] | Potency [9] | Potency [10] | Potency [11] | Potency [12] | Potency [13]

C=CCN1CC[C@]23CCCC[C@H]2[C@H]1Cc1ccc(O)cc13
inactive: Potency [16] | outcome [1] | outcome [2] | outcome [3] | Potency [4] | Potency [5] | Potency [6] | Potency [7] | outcome [8] | Potency [9] | Potency [10] | Potency [11] | Potency [12] | Potency [13]

CC(C)(C)C(=O)C(Cl)Cl
inactive: outcome [1] | outcome [2] | outcome [3] | Potency [4] | Potency [5] | Potency [6] | Potency [7] | outcome [8] | Potency [9] | Potency [10] | Potency [11] | Potency [12] | Potency [13]

C=C(Cl)CCl
inactive: Potency [16] | outcome [1] | outcome [2] | outcome [3] | Potency [4] | Potency [5] | Potency [6] | Potency [7] | outcome [8] | Potency [9] | Potency [10] | Potency [11] | Potency [12] | Potency [13]

CC[C@@H](CO)NC(=O)[C@@H]1C=C2c3cccc4c3c(cn4C)C[C@H]2N(C)C1
inactive: Potency [16] | outcome [1] | outcome [2] | outcome [3] | Potency [4] | Potency [5] | Potency [6] | Potency [7] | outcome [8] | Potency [9] | Potency [10] | Potency [11] | Potency [12] | Potency [13] | outcome [14] | outcome [17] | outcome [18] | outcome [19] | outcome [15] | outcome [20]

COC(=O)c1ccccc1CS(=O)(=O)NC(=O)Nc1nc(OC)cc(OC)n1
inactive: outcome [1] | outcome [2] | outcome [3] | Potency [4] | Potency [5] | Potency [6] | Potency [7] | outcome [8] | Potency [9] | Potency [10] | Potency [11] | Potency [12] | Potency [13]

O=c1[nH]c2ccccc2o1
inactive: Potency [16] | outcome [1] | outcome [2] | outcome [3] | Potency [4] | Potency [5] | Potency [6] | Potency [7] | outcome [8] | Potency [9] | Potency [10] | Potency [11] | Potency [12] | Potency [13]

Cl/C=C/CCl
inactive: Potency [16] | outcome [1] | outcome [2] | outcome [3] | Potency [4] | Potency [5] | Potency [6] | Potency [7] | outcome [8] | Potency [9] | Potency [10] | Potency [11] | Potency [12] | Potency [13]

CCN(CC)CCOC(=O)C(O)(c1ccccc1)c1ccccc1
inactive: Potency [16] | outcome [1] | outcome [2] | outcome [3] | Potency [4] | Potency [5] | Potency [6] | Potency [7] | outcome [8] | Potency [9] | Potency [10] | Potency [11] | Potency [12] | Potency [13]

From PubChem BioAssay (Tox21)
